# Test results as given in the supplement of paper PMC7366291.
# Where a name gives a salt, the structure may show the parent alone. ± gives the standard deviation or the standard deviation of the averaged measurements.
# Tested on: Danio rerio Tg(wt1b:EGFP) embryo, pronephros
# Experiment: glomerular separation, fold change vs DMSO control; higher = glomeruli further apart (abnormal)
# Conditions: 25 µM; exposure: 24-48 hpf
# Outline: (§1)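 Dechorionated Tg(wt1b:EGFP) zebrafish embryos were kept from 24 to 48 hpf at 28.5°C in HEPES-buffered E3 containing 0.003% PTU, 0.5% DMSO and 25 μM compound. The pronephroi were then imaged from the dorsal side in agarose-filled 96-well plates at 470 nm with 10 z-slices, and 16 reference points were placed by hand on maximum projections in Fiji so that a macro could calculate distances and angles. Values lying more than 2 SD from the mean of a feature were discarded. Every feature is given as a fold change against the mean of DMSO-treated embryos from the same day.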
row,SMILES,glomerular separation
1,C[C@]12CC[C@@H](O)C[C@H]1CC[C@@H]1[C@@H]2CC[C@]2(C)C(=O)CC[C@@H]12 [3-alpha-Hydroxy-5-beta-androstan-17-one],1.13 ± 0.44
2,CN1C[C@H](CNC(=O)OCc2ccccc2)C[C@@H]2c3cccc4c3c(cn4C)C[C@H]21 [Metergoline],0.977 ± 0.48
3,COc1ccc(CN2CCNCC2)c(OC)c1OC [Trimetazidine dihydrochloride],0.91 ± 0.3
4,O[C@@H]1CCCC[C@H]1N1CCC(c2ccccc2)CC1 [L(-)-vesamicol hydrochloride],1.01 ± 0.55

# Tested on: Danio rerio Tg(wt1b:EGFP) embryo, pronephros
# Experiment: glomerular width (mean of left and right), fold change vs DMSO control; higher = wider glomerulus
# Conditions: 25 µM; exposure: 24-48 hpf
# Outline: as §1
row,SMILES,glomerular width
1,CCC1(CC)C(=O)C=CNC1=O [Pyrithyldione],1.034 ± 0.0093
2,CCN(CC)C(C)C(=O)c1ccccc1 (configuration not stated) [Amfepramone hydrochloride],0.97173 ± 0.00026
3,CN(C)C(=O)Oc1cccc([N+](C)(C)C)c1 [Neostigmine bromide],0.859 ± 0.034
4,CCC(=O)O[C@@](Cc1ccccc1)(c1ccccc1)[C@@H](C)CN(C)C [Levopropoxyphene napsylate],1.05 ± 0.037
5,COc1ccc2c(c1)[C@]13CCCC[C@@H]1[C@H](C2)N(C)CC3 [Dextromethorphan hydrobromide monohydrate],0.9098 ± 0.004
6,CCN[C@@H](C)Cc1cccc(C(F)(F)F)c1 [Dexfenfluramine hydrochloride],1.04 ± 0.037
7,CC[C@@H](CO)NC(=O)[C@@H]1C=C2c3cccc4[nH]cc(c34)C[C@H]2N(C)C1 [Methylergometrine maleate],0.927 ± 0.056
8,CCC(COC(=O)c1cc(OC)c(OC)c(OC)c1)(c1ccccc1)N(C)C (configuration not stated) [Trimebutine],0.9518 ± 0.0092
9,O=C(CCCN1CCC2(CC1)C(=O)NCN2c1ccccc1)c1ccc(F)cc1 [Spiperone],0.978 ± 0.02
10,CCC1(C)CC(=O)NC(=O)C1 [Bemegride],0.997 ± 0.013
11,CN1C(=O)CCS(=O)(=O)C1c1ccc(Cl)cc1 (configuration not stated) [Chlormezanone],1.05 ± 0.11
12,CC(C)N(CCC(C(N)=O)(c1ccccc1)c1ccccn1)C(C)C (configuration not stated) [Disopyramide],1.09 ± 0.086
13,C[C@]12CCC(=O)C(O)=C1CC[C@@H]1[C@@H]2CC[C@]2(C)C(=O)CC[C@@H]12 [Formestane],0.866 ± 0.031
14,NC(=O)C[S+]([O-])C(c1ccccc1)c1ccccc1 (configuration not stated) [Modafinil],1.09 ± 0.073
15,NC(=O)OCCCc1ccccc1 [Phenprobamate],1.03 ± 0.022
16,CC(Cc1ccc(O)cc1)NCC(O)c1cc(O)cc(O)c1 (configuration not stated) [Fenoterol hydrobromide],1.051 ± 0.0075
17,C#CCN(C)[C@H](C)Cc1ccccc1 [Selegiline hydrochloride],0.969 ± 0.055
18,C[C@]12CCC(=O)C=C1C=C[C@@H]1[C@@H]2CC[C@@]2(C)[C@H]1CC[C@@]2(O)CCC(=O)O [Canrenoic acid potassium salt],1.03 ± 0.033
19,CC(=O)[C@H]1CC[C@H]2[C@@H]3CC[C@H]4C[C@H](O)CC[C@]4(C)[C@H]3C(=O)C[C@]12C [Alfaxalone],0.957 ± 0.0043
20,O=C(CCCN1CCC(n2c(=O)[nH]c3ccccc32)CC1)c1ccc(F)cc1 [Benperidol],0.951 ± 0.034
21,C#C[C@]1(O)CC[C@H]2[C@@H]3CCC4=CC(=O)CCC4=C3C=C[C@@]21CC [Gestrinone],1.119 ± 0.0059
22,CC(Cc1ccccc1)NCCC(c1ccccc1)c1ccccc1 (configuration not stated) [Prenylamine lactate],1.07 ± 0.071
23,C[N+]1(C)[C@@H]2CC[C@H]1C[C@@H](OC(=O)C(CO)c1ccccc1)C2 (some centres not stated) [Methylatropine nitrate],0.936 ± 0.028
24,O=P1(NCCCl)OCCCN1CCCl (configuration not stated) [Ifosfamide],0.999 ± 0.045
25,C[C@@H]1CN([C@H]2CC[C@](C#N)(c3ccc(F)cc3)CC2)CC[C@]1(C(=O)O)c1ccccc1 [Levocabastine hydrochloride],1.06 ± 0.034
26,CC(C)c1c(CN(C)C(C)Cc2ccccc2)n(C)n(-c2ccccc2)c1=O (configuration not stated) [Famprofazone],0.985 ± 0.031
27,NCCc1c[nH]c2ccc(O)cc12 [Serotonin hydrochloride],0.902 ± 0.038
28,CN[C@@H]1[C@@H](O)[C@@H](O[C@@H]2[C@@H](O)[C@H](O[C@H]3O[C@H](CN)CC[C@H]3N)[C@@H](N)C[C@H]2N)OC[C@]1(C)O.CN[C@@H]1[C@@H](O)[C@@H](O[C@@H]2[C@@H](O)[C@H](O[C@H]3O[C@H]([C@@H](C)N)CC[C@H]3N)[C@@H](N)C[C@H]2N)OC[C@]1(C)O.CN[C@@H]1[C@@H](O)[C@@H](O[C@@H]2[C@@H](O)[C@H](O[C@H]3O[C@H]([C@@H](C)NC)CC[C@H]3N)[C@@H](N)C[C@H]2N)OC[C@]1(C)O [Gentamicine sulfate],1.02 ± 0.024
